CYP2C9 inhib: inhibitors of human CYP2C9. P11712. CYP2C9 Supersomes, luciferin-H conversion, luminescence. inhibition, % at 5 µM. 96,000 tested, 20% active. AID 777;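 active means blocking of liver enzyme CYP2C9 beyond about 50% at 5 µM, limit read from the data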
Target sequence (P11712 whole entry, looked up): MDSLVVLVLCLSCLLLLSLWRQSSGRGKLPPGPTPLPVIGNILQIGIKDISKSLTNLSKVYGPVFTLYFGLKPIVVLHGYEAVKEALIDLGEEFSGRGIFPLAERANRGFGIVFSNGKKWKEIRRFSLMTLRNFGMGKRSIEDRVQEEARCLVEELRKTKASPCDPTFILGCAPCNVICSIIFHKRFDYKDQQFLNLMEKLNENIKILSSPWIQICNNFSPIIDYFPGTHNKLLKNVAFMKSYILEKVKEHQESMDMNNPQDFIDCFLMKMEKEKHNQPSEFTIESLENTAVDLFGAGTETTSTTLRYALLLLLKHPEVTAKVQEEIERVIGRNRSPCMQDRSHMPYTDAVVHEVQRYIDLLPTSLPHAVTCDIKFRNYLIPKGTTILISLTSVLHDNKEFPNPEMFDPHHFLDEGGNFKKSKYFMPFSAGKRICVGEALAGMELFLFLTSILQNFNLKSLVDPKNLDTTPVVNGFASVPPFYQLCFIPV
CYP2C9 act: CYP2C9 (human) activation | P11712 | recombinant CYP2C9, luciferin-H conversion, luminescence; active compounds read high; factor 1 = untreated enzyme, 0 = blocked | activation factor at 5 µM | 96,000 tested, 1.4% active;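 active means activation factor of 2 or more for CYP2C9 at a 5 µM dose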;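 further: 0 = sulfaphenazole-blocked wells and 1 = vehicle-only wells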
sEH activator: increases human soluble epoxide hydrolase activity. P34913. purified human sEH enzymatic activity, activator screen. activation, % at 2 µM. 91,000 tested, 0.04% active. AID 717; in the data active means activation above about 37%
sEH inhibitor: blocks human soluble epoxide hydrolase activity; inhibition, % at 2 µM; P34913; recombinant human sEH enzymatic activity assay; 91,000 tested, 0.34% active; in the data active means inhibition above about 80%
CYP2C19 inh: human CYP2C19 inhibition; inhibition, % at 5 µM; CYP2C19 Supersomes, luciferin-H EGE luminescence, 30 min; P33261; 96,000 tested, 21% active;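 active means CYP2C19 inhibition above a set limit at 5 µM in the primary screen, cut at about 50% in these data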;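 further: plate controls were negative control wells for no effect and 2.5 mM tranylcypromine positive control for full effect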
CYP2C19 act: increases human CYP2C19 enzyme activity; P33261; recombinant CYP2C19, luciferin-H EGE luminescence; active compounds read high; 0 = fully inhibited enzyme, 1 = untreated enzyme; activation factor at 5 µM; 96,000 tested, under 10 active; AID 1025;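 active means activation factor of at least 2 at 5 µM in the primary screen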;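 further: 0 = wells with 2.5 mM tranylcypromine and 1 = vehicle-only wells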
Starred values were filed as active, the others as inactive. Most compounds without a hit are left out; they make up all but 27% or so of the library.

For CNC(=S)NNC(=O)c1cccn(Cc2cccc(Cl)c2)c1=O the results were CYP2C9 inhib -1, CYP2C9 act 1, sEH activator -2, sEH inhibitor -1, CYP2C19 inh 3 and CYP2C19 act 1.
For Cc1cc(C)c2c(n1)sc1c(N3CCOCC3)ncnc12 the results were sEH activator 0 and sEH inhibitor -2.
Cc1cc(NC(=O)CSc2nnc(-c3ccco3)o2)no1 was read as CYP2C9 inhib -8, CYP2C9 act 1.1, sEH activator 17, sEH inhibitor -23, CYP2C19 inh -4 and CYP2C19 act 1.
Screening CCN(CC)CCCN(Cc1cc2ccc(C)c(C)c2[nH]c1=O)C(=O)NC1CCCCC1 returned CYP2C9 inhib -2, CYP2C9 act 1, sEH activator -1, sEH inhibitor 0, CYP2C19 inh -5 and CYP2C19 act 1.1.
Screening Cc1cc(C)c(C)c(S(=O)(=O)NCC(=O)N2CCCC2)c1C returned CYP2C9 inhib -34, CYP2C9 act 1.3, sEH activator 0, sEH inhibitor 0, CYP2C19 inh 78* and CYP2C19 act 0.2.
Screening O=C1C2ON(c3ccccc3)C(c3ccncc3)C2C(=O)N1c1ccc(N2CCOCC2)cc1 (configuration not stated) returned CYP2C9 inhib 45, CYP2C9 act 0.6, sEH activator 8, sEH inhibitor -7, CYP2C19 inh 26 and CYP2C19 act 0.7.
`CCOC(=O)CNC(=O)Nc1nnc(-c2ccc(OCC)cc2)o1` gave CYP2C9 inhib -17, CYP2C9 act 1.2, CYP2C19 inh -4 and CYP2C19 act 1.
CCOC(=O)c1[nH]c(COC(=O)c2ccccc2NC(=O)c2ccco2)c(C(=O)OCC)c1C was read as CYP2C9 inhib 88*, CYP2C9 act 0.1, sEH activator 2, sEH inhibitor -1, CYP2C19 inh 50 and CYP2C19 act 0.5.
Screening COc1cccc(OCCNc2cc(Cl)ccc2[N+](=O)[O-])c1 returned CYP2C9 inhib 42, CYP2C9 act 0.6, sEH activator -1, sEH inhibitor 4, CYP2C19 inh 46 and CYP2C19 act 0.5.
Cc1cccc(N2CCN(C(=O)c3cn(C)c(=O)c4c3c3ccccc3n4C)CC2)c1C was read as CYP2C9 inhib 70*, CYP2C9 act 0.3, sEH activator 7, sEH inhibitor -6, CYP2C19 inh 8 and CYP2C19 act 0.9.
Cc1cc(NC(=O)COc2nnc(-c3ccccc3)c3ccccc23)no1 was read as CYP2C9 inhib 63*, CYP2C9 act 0.4, sEH activator 14, sEH inhibitor -17, CYP2C19 inh 52* and CYP2C19 act 0.5.
`O=C(NCc1ccco1)C1CCCN(S(=O)(=O)c2cccc3nsnc23)C1` (configuration not stated) gave CYP2C9 inhib -8, CYP2C9 act 1.1, CYP2C19 inh 30 and CYP2C19 act 0.7.
Screening O=C(CCSc1ccccc1)Nc1nccs1 returned CYP2C9 inhib 37, CYP2C9 act 0.6, sEH activator -9, sEH inhibitor 7, CYP2C19 inh 62* and CYP2C19 act 0.4.
`COc1cccc(CN2CCN(C(=O)c3cccc(F)c3)CC2)c1` gave sEH activator -6 and sEH inhibitor 3.
Screening Cc1cc(Oc2ccccc2)nc(-c2ccccc2)n1 returned CYP2C9 inhib 16, CYP2C9 act 0.8, sEH activator -5, sEH inhibitor 7, CYP2C19 inh 18 and CYP2C19 act 0.8.
Screening CCOC(=O)c1c(C)c(C(=O)NCc2cccnc2)c(C)n1CC returned CYP2C9 inhib 60*, CYP2C9 act 0.4, CYP2C19 inh 70* and CYP2C19 act 0.3.
`O=C(CSc1ncccc1-c1nc2ccccc2[nH]1)NCc1ccco1` gave CYP2C9 inhib 55*, CYP2C9 act 0.4, sEH activator -5, sEH inhibitor 5, CYP2C19 inh 48 and CYP2C19 act 0.5.
Nc1ncnc2nc(SCC(=O)N3CCN(c4ccccc4)CC3)[nH]c12 was read as CYP2C9 inhib 16, CYP2C9 act 0.8, sEH activator 2, sEH inhibitor -2, CYP2C19 inh 22 and CYP2C19 act 0.8.
For Cc1nnc(OC(C)C)c2nn(-c3ccccc3F)c(C)c12 the results were CYP2C9 inhib 89*, CYP2C9 act 0.1, sEH activator -11, sEH inhibitor 14, CYP2C19 inh 51* and CYP2C19 act 0.5.
Cc1nn(C(C)(C)C)c(OC(=O)c2cccs2)c1S(=O)(=O)c1ccccc1 was read as CYP2C9 inhib 87*, CYP2C9 act 0.1, sEH activator -2, sEH inhibitor 2, CYP2C19 inh 33 and CYP2C19 act 0.7.
For COc1ccccc1NC(=O)c1ccccc1NS(C)(=O)=O the results were CYP2C9 inhib 19, CYP2C9 act 0.8, sEH activator 12, sEH inhibitor -11, CYP2C19 inh -2 and CYP2C19 act 1.
For c1ccc(N2CCN(c3ncnc4scc(-c5cccs5)c34)CC2)cc1 the results were CYP2C9 inhib 97*, CYP2C9 act 0, sEH activator -18, sEH inhibitor 16, CYP2C19 inh 96* and CYP2C19 act 0.
COC(=O)c1ccccc1NC(=O)c1ccc(Cn2cc(Cl)cn2)o1 was read as CYP2C9 inhib -33, CYP2C9 act 1.3, sEH activator -16, sEH inhibitor 19, CYP2C19 inh 50* and CYP2C19 act 0.5.
Screening CCc1cccc(NS(=O)(=O)c2ccc3c(c2)oc(=O)n3C)c1 returned CYP2C9 inhib -11, CYP2C9 act 1.1, CYP2C19 inh 70* and CYP2C19 act 0.3.
For O=[N+]([O-])c1ccc(Sc2n[nH]c(-c3ccc(Cl)cc3Cl)n2)nc1 the results were CYP2C9 inhib 9, CYP2C9 act 0.9, sEH activator 0, sEH inhibitor -2, CYP2C19 inh 14 and CYP2C19 act 0.9.
`CCOc1ccccc1OCCCCCc1c(C)n[nH]c1C` gave CYP2C9 inhib 19, CYP2C9 act 0.8, CYP2C19 inh 77* and CYP2C19 act 0.2.
Screening COc1ccc(CC(=O)Nc2ccc(S(=O)(=O)Nc3ncccn3)cc2)cc1 returned CYP2C9 inhib -10, CYP2C9 act 1.1, sEH activator 2, sEH inhibitor -4, CYP2C19 inh 0 and CYP2C19 act 1.
`COc1ccc(OC)c(-n2c(C)ccc2-c2ccc(S(C)(=O)=O)cc2)c1` gave CYP2C9 inhib 98*, CYP2C9 act 0, sEH activator 10, sEH inhibitor -9, CYP2C19 inh 96* and CYP2C19 act 0.
Screening CC1CCN(C(=O)CSc2nncn2-c2ccccn2)CC1 returned CYP2C9 inhib -25, CYP2C9 act 1.2, sEH activator 8, sEH inhibitor -10, CYP2C19 inh -6 and CYP2C19 act 1.1.

Screening results deposited in PubChem by several laboratories.
